Compound activity (PubChem)
proKLK7 act: proKLK7 zymogen activators, primary screen, biochemical, fluorescence intensity | purified proKLK7, EDANS-DABCYL substrate fluorescence; 100% is mature enzyme control, 0% vehicle | AID 652039, 2013 | Kallikrein-7 (Homo sapiens), P49862 | hit rate 0.9% among 370,000 | activation, % at 7 µM;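 active means activation above the mean of all tested compounds plus 3 SD, computed per campaign excluding outliers beyond control limits, cut at about 13% in these data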
ADAM10 inh: human ADAM10 inhibitors, primary screen, biochemical, QFRET, HTS; Disintegrin and metalloproteinase domain-containing protein 10 (Homo sapiens), O14672; recombinant ADAM10, EDANS/DABCYL FRET peptide cleavage, 3 h; inhibition, % at 7 µM; hit rate 0.62% among 370,000;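 active means inhibition above a per-campaign cutoff equal to the mean of compounds falling between control-based bounds plus 3 SD, cut at about 20% in these data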
MPTP block: mitochondrial permeability transition pore inhibitors, primary screen, biochemical, isolated mouse mitochondria, absorbance; Ca2+ swelling absorbance, 30 min; inhibition, % at 10 µM; hit rate 1.4% among 360,000; AID 602449, 2012;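 active means inhibition of 50% or more, scaled per plate between neutral and stimulator controls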
ADAM17 inh: ADAM17 inhibitors, primary screen, biochemical, QFRET; Disintegrin and metalloproteinase domain-containing protein 17 (Homo sapiens), P78536; recombinant ADAM17, EDANS/DABCYL FRET peptide cleavage; inhibition, % at 6.95 µM; hit rate 0.83% among 370,000;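 active means inhibition above the mean of compounds lying between control limits plus 3 SD, set per campaign, cut at about 8.5% in these data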
Pemphigus Ab inh: inhibitors of pemphigus antibody binding to DSG3, primary screen, biochemical, bead-based, flow cytometry, scFv-GFP. DSG3-coupled beads, scFv-anti-DSG3-GFP binding; active compounds read low. binding (percent of control), % at 10 µM. hit rate 0.48% among 310,000;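 active means binding more than 3 SD below its plate's average and above zero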;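 further: hits lower antibody fragment binding to DSG3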
rCAG RNA binder: binders of r(CAG) RNA repeats, primary screen, biochemical, fluorescence; AID 651821, 2012; hit rate 1.3% among 370,000; r(CAG) RNA repeat, TO-PRO-1 dye displacement fluorescence; inhibition, % at 3 µM;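 active means inhibition above the plate cutoff, the mean of all test compounds on that plate plus 3 SD, cut at about 35% in these data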;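 further: higher means more dye released from RNA so lower well fluorescence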
ADAM10 confirm: human ADAM10 inhibitors, confirmation, biochemical, QFRET, triplicate; shares compounds with ADAM10 inh; ADAM10 QFRET peptide cleavage, EDANS fluorescence; inhibition, % at 6.95 µM; hit rate 1% among 2,100; AID 743208, 2013;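 active means inhibition above about 20% chosen separately for each screening run, limit read from the data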
ADAM17 ctr: ADAM17 inhibitors, counter-screen for ADAM10 exosite inhibitor project, biochemical, QFRET, high throughput | shares compounds with ADAM10 inh | ADAM17 QFRET peptide cleavage, EDANS fluorescence | inhibition, % at 6.95 µM | hit rate 0.5% among 2,100 | AID 743214, 2013;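 active means mean triplicate inhibition above the solvent-only control wells' mean plus 3 SD, cut at about 12% in these data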
Of the large screens only hits and unclear results are named; the others gave an inactive call (follow-up assays come after a bar, where shown). A selection: hits, their analogues and other compounds. The true share with any hit is near 4.7%.

Cc1cc(O)c2c(-c3ccccc3)cc(=O)oc2c1	none
Cc1cccc(C(=O)NC2CCN(C(=O)Nc3ccc(F)cc3)CC2)c1	none
CCOc1ccc(N2C(=O)CC(Sc3ncccn3)C2=O)cc1 (stereo not given)	none (no result: Pemphigus Ab inh)
CN(C)CCCNC(=O)CC1C[C@H](C(=O)N2CCCCC2)[C@@]2(CCc3ccccc3)c3[nH]c4ccccc4c3CCN2C1=O (stereo not given in full)	none
COC(=O)[C@]1(CC(C)C)N[C@H](c2ccc(-c3cccc(Cl)c3)cc2)[C@@H]2C(=O)N(C)C(=O)[C@@H]21	ADAM10 inh 23 | ADAM10 confirm inactive | ADAM17 ctr inactive
O=C(COc1ccc(Cl)cc1Cl)OCC(=O)N1CCCc2ccccc21	ADAM10 inh 21 | ADAM10 confirm inactive | ADAM17 ctr inactive
COc1cc(CNn2c(C)n[nH]c2=S)cc(Cl)c1OCc1ccccc1	ADAM10 inh 28 | ADAM10 confirm inactive | ADAM17 ctr inactive
CCCCNC(=O)C[C@H]1C[C@@]2(C(=O)OC)C(=C[C@H](COCc3ccccc3)O[C@@H]2C)N(CCc2ccc(OC)c(OC)c2)C1=O	none (no result: MPTP block, Pemphigus Ab inh)
CCOc1ccc(S(=O)(=O)n2cnc3ccccc32)cc1	ADAM10 inh 64 | ADAM10 confirm inactive | ADAM17 ctr inactive
Cc1csc(NC(=O)Cc2coc3cc(C)c(C(C)C)cc23)n1	ADAM10 inh 23 | ADAM10 confirm inactive | ADAM17 ctr inactive
COc1ccc(NC(=S)NC23CN4CN(CN(C4)C2)C3)cc1	ADAM10 inh 83 | ADAM10 confirm inactive | ADAM17 ctr inactive
COCc1[nH]nc2c1C(c1cccc(C(F)(F)F)c1)NC2=O (stereo not given)	none (no result: MPTP block, Pemphigus Ab inh)
O=C(C1CCN(S(=O)(=O)c2ccc3[nH]c(=O)oc3c2)CC1)N1CCCC1	none (no result: MPTP block, Pemphigus Ab inh)
COc1ccc(NC(C)C(=O)Nc2ccc(C(C)(C)C)cc2)cc1Cl (stereo not given)	ADAM10 inh 27 | ADAM10 confirm inactive | ADAM17 ctr inactive
COC(=O)C[C@@H]1CC[C@H]2[C@@H](COc3ccc(NC(=O)Nc4cccc(F)c4)cc3C(=O)N2C)O1	none (no result: MPTP block, Pemphigus Ab inh)
COC(C(=O)Nc1ccc(S(=O)(=O)Nc2cccc3ccccc23)cc1)c1ccccc1 (stereo not given)	ADAM10 inh 21 | ADAM10 confirm inactive | ADAM17 ctr inactive
C[C@@H]1CN([C@@H](C)COC(=O)C(C)(C)C)C(=O)c2cc(NC(=O)Nc3ccccc3)ccc2O[C@@H](C)CCCCO[C@H]1CN(C)S(=O)(=O)c1ccc(F)cc1	ADAM10 inh 25 (no result: proKLK7 act, MPTP block, Pemphigus Ab inh, rCAG RNA binder) | ADAM10 confirm inactive | ADAM17 ctr inactive
Cc1ccc(S(=O)(=O)Nc2cccc(C(=O)N3CCN(c4ccccc4O)CC3)c2)cc1F	ADAM10 inh 20 | ADAM10 confirm inactive | ADAM17 ctr inactive
CC(C)c1ccc(/C=c2\sc3n(c2=O)C(N)=C(C#N)C(c2ccc(C(C)C)cc2)C=3C(N)=O)cc1 (stereo not given)	none
O=C(Nc1ccccc1)c1ccc(S(=O)(=O)N2CCCC2)cc1	none
S=c1[nH]cc(-c2ccccc2)n1-c1ccccc1	ADAM10 inh 23, ADAM17 inh 11 | ADAM10 confirm inactive | ADAM17 ctr inactive
Cc1ccc(S(=O)(=O)Nc2ccc3c(c2)C(=O)N([C@@H](C)CO)C[C@@H](C)[C@@H](CN(C)S(=O)(=O)c2ccccc2)OCCCC[C@H](C)O3)cc1	ADAM10 inh 23 (no result: Pemphigus Ab inh) | ADAM10 confirm inactive | ADAM17 ctr inactive
O=C(CSc1nnc(SCc2ccc(Cl)cc2)s1)N/N=C/c1c[nH]c2ccccc12	none
COc1cc(/C=N/NC(=O)c2cc(-c3cccc(OC(C)C)c3)nc3ccccc23)ccc1O	ADAM10 inh 28 | ADAM10 confirm inactive | ADAM17 ctr inactive
CCOc1cc(/C=C/c2ccc3cccc([N+](=O)[O-])c3n2)ccc1O	ADAM10 inh 22 | ADAM10 confirm inactive | ADAM17 ctr inactive
